We go through 13 compounds from the supplement of paper PMC10941209.

What is called cell viability is a read-out of living cells in per cent, often relative to untreated cells.

For the assay, the system named is HFF. The assay is described as follows: cell viability relative to DMSO control; higher = less cytotoxic. As to conditions: 1 µM; 72 h. Here is the method:
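Single-dose cytotoxicity screen of the MMV Pandemic Response Box at 1 uM on human foreskin fibroblasts (HFF), 72 h at 37 C. Viability measured by MTT (OD 550 nm) and normalised to the DMSO control (% survival).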
As for `COC(=O)Nc1nc2ccccc2[nH]1`, the cell viability is 66.4%.

For the compound `C[C@@]1(O)[C@H](O)[C@@H](CO)O[C@H]1n1ccc2c(N)ncnc21`, the cell viability was 68.5%.

Turning to `CCCCc1ccc(C(=O)O)nc1`, the cell viability came out at 56.4%.

On to `COc1ccccc1CN[C@H]1C2CCN(CC2)[C@H]1C(c1ccccc1)c1ccccc1`, for which the cell viability came out at 58.7%.

In the case of `Nc1c(C(=O)NCc2ccco2)c2nc3ccccc3nc2n1CCN1CCCCC1`, the cell viability is 64.1%.

`C[C@H]1CC[C@]2(NC1)O[C@H]1C[C@H]3[C@@H]4CC[C@H]5C[C@@H](O)CC[C@]5(C)[C@H]4CC[C@]3(C)[C@H]1[C@@H]2C` displayed a cell viability of 73.1%.

`O=C(NC12CC3CC(CC(C3)C1)C2)c1cc2ccccc2[nH]1` had a cell viability of 83.6%.

For `CN1C(=O)C(c2ccccc2)C(=O)N(c2ccccc2)c2cc(C(F)(F)F)ccc21` (stereo not drawn), the cell viability amounted to 66.3%.

In the case of `COc1cc(C(C)(C)CCCC(C)C)cc(OC)c1OC`, the cell viability is 61%.

As for `CCN1CCN(Cc2nc3ccc([N+](=O)[O-])cc3c(=O)n2-c2ccccc2F)CC1`, the cell viability came to 62.2%.

The compound `NC1(C(=O)O)CCP(=O)(O)CC1` (stereo not drawn) gave a cell viability of 63.1%.

In turn, `C[N+]1(C)CCCC(OC(=O)C(O)(c2ccccc2)c2ccccc2)C1` (stereo not drawn) showed a cell viability of 69.6%.

Compound `CC(C)Oc1cccc(NC(=O)c2ccccc2C(F)(F)F)c1` displayed a cell viability of 70.5%.
